24 targets from the supplement of paper PMC11482750 can be followed below.

± gives the standard deviation of the averaged measurements.

Compound in this experiment: C=CCN=C=S [allyl isothiocyanate]
The experiment in a line: control-subtracted net OSN firing rate; higher = stronger neuronal activation. To be noted: odorant dilution (vol/vol): 1/100. An outline of the steps:
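Values are replicate means from single sensillum recordings of palp or antennal olfactory sensory neurons. Recordings used 1–5-day-old fed female flies, either Scaptomyza species or D. melanogaster wild-type, mutant or at1 empty-neuron lines carrying Or42a homologs, stimulated with 1 s pulses of odorant (1:100 vol/vol in mineral oil or dimethyl sulfoxide, 20 μl on filter paper) into 16 ml/min filtered air. Spikes in a 0.5 s window beginning 0.2 s after onset were background-subtracted, doubled and corrected for solvent.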
Regarding Canton-S (D. melanogaster) ab3b, the “control-subtracted net OSN firing rate” value is -4.33 ± 7.5 spikes/s.

As to Canton-S (D. melanogaster) ab2a, the “control-subtracted net OSN firing rate” value was -1.33 ± 2.4 spikes/s.

As for Canton-S (D. melanogaster) ab4a, the “control-subtracted net OSN firing rate” value was 83.1 ± 18 spikes/s.

As to Canton-S (D. melanogaster) at4c, the “control-subtracted net OSN firing rate” value turned out to be 1.33 ± 4.7 spikes/s.

Regarding Canton-S (D. melanogaster) ab10a, the “control-subtracted net OSN firing rate” value was found to be 8.8 ± 6.8 spikes/s.

Consider Canton-S (D. melanogaster) ab10b, for which the “control-subtracted net OSN firing rate” value worked out at 0.4 ± 5.7 spikes/s.

Canton-S (D. melanogaster) ab1b: the “control-subtracted net OSN firing rate” value stood at 15.3 ± 20 spikes/s.

For the target TrpA1- (D. melanogaster) pb1a, the “control-subtracted net OSN firing rate” value was 152 ± 22 spikes/s.

Canton-S (D. melanogaster) ab1a: the “control-subtracted net OSN firing rate” value is -3.67 ± 15 spikes/s.

For the target Canton-S (D. melanogaster) ai3c, the “control-subtracted net OSN firing rate” value amounted to 6 ± 13 spikes/s.

For Canton-S (D. melanogaster) ab7b, the “control-subtracted net OSN firing rate” value was -5.14 ± 9.4 spikes/s.

As for Or42a- (D. melanogaster) pb1a, the “control-subtracted net OSN firing rate” value is -2.5 ± 4 spikes/s.

In the case of Canton-S (D. melanogaster) ab3a, the “control-subtracted net OSN firing rate” value stood at 30 ± 16 spikes/s.

Take Canton-S (D. melanogaster) at4b: the “control-subtracted net OSN firing rate” value was -3 ± 6.5 spikes/s.

Turning to Canton-S (D. melanogaster) ai2a, the “control-subtracted net OSN firing rate” value is 4 ± 7.8 spikes/s.

With Canton-S (D. melanogaster) ab2b, the “control-subtracted net OSN firing rate” value is -6 ± 4 spikes/s.

Canton-S (D. melanogaster) ab1d: the “control-subtracted net OSN firing rate” value was -4.33 ± 9.1 spikes/s.

For the target Canton-S (D. melanogaster) at4a, the “control-subtracted net OSN firing rate” value is -3 ± 7.5 spikes/s.

For the target Canton-S (D. melanogaster) ab4b, the “control-subtracted net OSN firing rate” value was -2.57 ± 3.2 spikes/s.

Consider Canton-S (D. melanogaster) ab5a, for which the “control-subtracted net OSN firing rate” value was -2 ± 7.1 spikes/s.

Consider w1118 (D. melanogaster) pb1a, for which the “control-subtracted net OSN firing rate” value amounted to 91.3 ± 46 spikes/s.

Regarding Canton-S (D. melanogaster) ab5b, the “control-subtracted net OSN firing rate” value was -3.14 ± 11 spikes/s.

On to Canton-S (D. melanogaster) ab8a, for which the “control-subtracted net OSN firing rate” value came to 31.1 ± 18 spikes/s.

On to Canton-S (D. melanogaster) ab1c, for which the “control-subtracted net OSN firing rate” value is -3.33 ± 11 spikes/s.
